For 39 molecules, growth results are on record in PubChem BioAssay (NCI).

Several values for one entry are separate records, joined by “and”; a condition that tells them apart may be missing. Equal entries are not always repeated. This is part of a sample that, as a whole, favours compounds with a hit. Of some 83,000 tested, about 20% had one in any assay.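 Results are percent growth after 48 hours of single-concentration exposure. 100 means growth as in untreated cells, lower positive values show inhibition; negative values down to -100 show cell death.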 Activity calls are given as the source filed them.

For one experiment, the system named is OVCAR-5 ovarian. The experiment is described as follows: NCI-60 one-dose screen, 48 h (100 = growth as untreated, 0 = no growth, -100 = all killed). The conditions noted are these: 10 µM. On the procedure:
Growth inhibition of the OVCAR-5 human tumor cell line is measured as a screen for anti-cancer activity. Cells are grown in 96 well plates and exposed to the test compound for 48 hours. Compounds are tested at a single concentration, which is 10^-5 M for most compounds. The reported endpoint is percent growth (GI% or GIPRCNT), where numbers from 0 - 100% represent growth inhibition, and numbers from -100% - 0 represent cell death. For example, a value of 40 represents 60% growth inhibition. A value of 0 means no net growth occurred over the course of the experiment. A value of -40 indicates 40% of cells at the beginning of the experiment died by the end of the experiment. A value of -100 means all cells are dead at the end of the experiment.
NCI-60 Human Tumor Cell Lines Screen was performed using the standard one-dose NCI protocol, which is described in more detail at https://dtp.cancer.gov/discovery_development/nci-60/default.htm.
Compounds with GIPRCNT values below 10 were considered active. Activity score was based on GIPRCNT using the following formula: […]
Score is 0 for GIPRCNT values of 100 or above, 50 for GIPRCNT values of 0, and 100 for GIPRCNT values of -100.
For the molecule `Cc1[nH]c(-c2nc3ccccc3[nH]2)c(C)c1C(=O)NC(C)C1CCCCC1` (stereo not given), the growth is 94% (inactive).

The experiment is the same for the next values; noted with them: 10 µM unless noted.
As to `CCOc1ccc2c(S(=O)(=O)O)cccc2c1[N+](=O)[O-]`, the growth was 102% (inactive) and 112% (inactive). Still for that read-out and setting: for `c1ccc(N(c2ccccc2)c2ccccc2)cc1` the value was 104% (inactive). On the same count and under the same terms, for `CC(/C=N/N1C(=O)c2ccccc2C1=O)c1ccccc1` (stereo not given) the value was 103% (inactive); for `COc1cc2c(Nc3ccc(Cl)c(Cl)c3F)ncnc2cc1OCC1C[C@@H]2CN(C)C[C@@H]2C1` (stereo not given in full), -89.8% (active) and 37.6% (inactive); for `CC(C)Cc1ccc(C(C)C(=O)NCc2ccc(Cn3c(=O)sn(CCCI)c3=O)cc2)cc1` (stereo not given), 103% (inactive) and -58.1% (active).

With `Clc1ccc(SSc2ccc(Cl)cc2)cc1`, the growth is 93.9% (inactive) and 119% (inactive). Still for that read-out and setting: in the case of `COc1ccc2cc3[n+](cc2c1OC)CCc1cc2c(cc1-3)OCO2` it was 70.5% (inactive).

For `O=S1(=O)CC(Br)C(Br)C1` (stereo not given), the growth was 96.4% (inactive) and 108% (inactive). On the same count and under the same terms, for `Cc1ccc(-c2noc(CC(=O)c3ccc([N+](=O)[O-])cc3)n2)cc1` the value was 97.5% (inactive); for `CC(C)(C)c1ccc(O)c(CNC2CCCCC2)c1`, 106% (inactive) and 93% (inactive); for `O=Nc1ccc(O)cc1`, 105% (inactive) and 98.9% (inactive). Still for that read-out and setting: in the case of `CC1CCCc2sc3nc(NNC(=O)c4cnccn4)n(-c4ccccc4)c(=O)c3c21` (stereo not given) it was 29.6% (inactive) and 36.6% (inactive); in that of `CC(=O)c1ccc2c(c1)N(CCCN1CCN(CCO)CC1)c1ccccc1S2`, 93% (inactive) and 51.6% (inactive); in that of `COc1cc2nc(N3CCN(C(=O)C4COc5ccccc5O4)CC3)nc(N)c2cc1OC` (stereo not given), 127% (inactive) and 112% (inactive) and 96.7% (inactive). The same measure, in the same setting: in the case of `OCc1ccccn1` it was 105% (inactive); in that of `COC(=O)[C@H]1CCCN1C(=O)C1CCCN1C(=O)[C@@H](Cc1ccccc1)NC(=S)Nc1cc(C(F)(F)F)cc(C(F)(F)F)c1` (stereo not given in full), 98.9% (inactive) and 90.4% (inactive). As to `CCN(CC)CCc1nc(-c2ccccc2)no1`, the growth was 98.6% (inactive) and 114% (inactive). The same measure, in the same setting: for `CNc1cc(-c2cccc(OC(F)(F)F)c2)nc2ccc(N3CCCC3)cc12` the value was 55.7% (inactive) and 12.4% (inactive) and 50% (inactive).

For the molecule `O=[N+]([O-])c1ccc(-n2[nH]nnc2=S)cc1`, the growth is 102% (inactive). Same read-out and setting: in the case of `S=C1SCN(Cc2ccccc2)CN1Cc1ccccc1` it was 93.2% (inactive); in that of `O=C(O)CN(CCN(CC(=O)O)CC(=O)O)CCN(CC(=O)O)CC(=O)O`, 89.8% (inactive) and 109% (inactive).

On to `Oc1nc(NCCc2ccccc2)sc1/C=C1\C=Nc2ncccc21`, for which the growth is 18.1% (inactive) and 37.8% (inactive). In the case of `CC1(C)[C@@H](OC(=O)CCC(=O)O)CC[C@]2(C)[C@H]3C(=O)C=C4[C@@H]5C[C@@](C)(C(=O)O)CC[C@]5(C)CC[C@@]4(C)[C@]3(C)CC[C@@H]12`, the growth was 104% (inactive) and -74.9% (active).

Turning to `COC(=O)/C=C/c1cc(O)c2c(c1)C(C(=O)OC)C(c1ccc(O)c(O)c1)O2` (stereo not given), the growth is 69.3% (inactive) and 54.7% (inactive).

In the case of `N/C(=N\N=C\c1ccc2c(c1)OCO2)N/N=C\c1ccc2c(c1)OCO2`, the growth is 122% (inactive) and 96.9% (inactive). On the same count and under the same terms, for `CN(C)c1ccc2nc3ccc(=[N+](C)C)cc-3sc2c1` the value was 17.7% (inactive) and 14.5% (inactive) and 30.6% (inactive).

As for `Cc1cc(O)c(C(C)C)cc1S(=O)(=O)O` (tested in a mixture with another compound), the growth is 80.8% (inactive) and 28.3% (inactive) and 101% (inactive). For the molecule `Cn1c(=O)c2[nH]c(CCCCCCCCc3nc4ccccc4[nH]3)nc2n(C)c1=O`, the growth was 106% (inactive) and 91.2% (inactive). Still for that read-out and setting: in the case of `CCN(CC)CCCC(C)Nc1cnc(C(=O)Nc2cc(F)cc3cccnc23)cn1` (stereo not given) it was 77.1% (inactive) and -24.2% (active). The same measure, in the same setting: in the case of `S=C(S)N1CCCC1` it was 112% (inactive) and 113% (inactive); in that of `CC(=O)C(/C=N/C(N)=O)=C(/C)O`, 109% (inactive); in that of `Cc1ncsc1CCO`, 103% (inactive). The same measure, in the same setting: for `Cc1cc(O)c2c(c1)C(=O)c1cc(O)cc(O)c1C2=O` the value was 68% (inactive) and 95.6% (inactive); for `COc1ccc2c(=O)cc(-c3ccccc3)[nH]c2c1`, 49.4% (inactive) and 46.3% (inactive). For `OCCN1CCN(CCO)CC1`, the growth was 111% (inactive) and 91.2% (inactive) and 105% (inactive).

With `O=C1NC(=O)C2(CCc3ccccc32)N1` (stereo not given), the growth was 108% (inactive) and 78.7% (inactive). The same measure, in the same setting: in the case of `COc1cc(C(=O)c2ccc3c(c2)OCO3)cc(OC)c1OC` it was 62.3% (inactive) and 63.4% (inactive); in that of `Nc1ccccc1SC1CC(=O)N(c2cccc3ccccc23)C1=O` (stereo not given), 101% (inactive).

Staying with this experiment, now noted: 100 µM.
For `Cc1[nH]c(-c2nc3ccccc3[nH]2)c(C)c1C(=O)NC(C)C1CCCCC1` (stereo not given), the growth was -95.4% (active).
